Assay outcomes from PubChem.
In the library only some 1.1% were active in any assay of this set; here they are far more common.
LAP4 TOR yeast – modulators of LAP4-GFP expression in yeast, primary screen, S. cerevisiae, multiplex flow cytometry, MLPCN library | 3 h; median GFP as percent of DMSO wells | GFP response vs DMSO, % at 10 µM | actives 0.34% (n = 320,000) | AID 2023, 2009;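 active = GFP response vs DMSO above a set limit, about the screen mean plus 3 SD, cut at about 150% in these data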
VLA-4 inh – inhibition in human VLA-4 binding assay, primary screen, VLA-4 allosteric modulator project, MLPCN library, flow cytometry, VLA-4 expressing cells; Integrin alpha-4 (Homo sapiens), P13612; ligand binding flow cytometry; inhibition, % (about 7 µM as worked out from the volumes in the protocol); actives 0.2% (n = 330,000); AID 2557, 2010; in the data active = inhibition above about 50%
Target sequence (P13612 whole entry, looked up): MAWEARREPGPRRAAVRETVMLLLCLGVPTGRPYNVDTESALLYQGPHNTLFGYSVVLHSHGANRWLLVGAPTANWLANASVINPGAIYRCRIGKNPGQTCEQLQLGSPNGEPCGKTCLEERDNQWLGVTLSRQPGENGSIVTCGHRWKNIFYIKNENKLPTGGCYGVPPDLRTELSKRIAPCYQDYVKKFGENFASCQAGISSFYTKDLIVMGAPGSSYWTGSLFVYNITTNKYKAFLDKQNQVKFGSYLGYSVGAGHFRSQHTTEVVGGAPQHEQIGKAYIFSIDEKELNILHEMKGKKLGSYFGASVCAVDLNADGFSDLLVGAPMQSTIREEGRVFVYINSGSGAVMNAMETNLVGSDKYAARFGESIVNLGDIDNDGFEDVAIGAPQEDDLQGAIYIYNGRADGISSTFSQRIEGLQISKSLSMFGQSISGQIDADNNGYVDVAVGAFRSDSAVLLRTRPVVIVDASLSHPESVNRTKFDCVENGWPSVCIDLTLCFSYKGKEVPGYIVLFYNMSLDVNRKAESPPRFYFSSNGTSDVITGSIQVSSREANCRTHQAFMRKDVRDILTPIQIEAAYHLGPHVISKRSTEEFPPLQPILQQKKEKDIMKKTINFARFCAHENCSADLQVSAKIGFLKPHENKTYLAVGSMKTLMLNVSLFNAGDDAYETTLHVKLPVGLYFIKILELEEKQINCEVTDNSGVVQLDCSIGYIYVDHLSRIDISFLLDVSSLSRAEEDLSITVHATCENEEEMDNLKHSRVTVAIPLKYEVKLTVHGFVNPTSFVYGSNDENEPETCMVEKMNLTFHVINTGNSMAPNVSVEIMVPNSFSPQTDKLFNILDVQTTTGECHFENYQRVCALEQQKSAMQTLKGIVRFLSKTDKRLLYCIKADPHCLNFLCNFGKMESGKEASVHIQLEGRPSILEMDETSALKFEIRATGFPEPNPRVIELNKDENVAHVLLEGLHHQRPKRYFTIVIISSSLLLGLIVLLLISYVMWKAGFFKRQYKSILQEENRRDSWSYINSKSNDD
RPL19A-GFP yeast – RPL19A-GFP expression modulators in yeast, primary screen, cell-based, S. cerevisiae, multiplex flow cytometry, MLPCN; percent response vs DMSO, % at 10 µM; S. cerevisiae RPL19A-GFP strain, 3 h; stronger effect = lower value; actives 0.3% (n = 330,000); AID 2025, 2009;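 active = percent response vs DMSO below 50%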;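 note: median channel GFP fluorescence of the barcoded RPL19A-GFP strain; lower means less RPL19A-GFP as with rapamycin TOR inhibition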
MEP2 TOR yeast – modulators of MEP2-GFP levels in yeast, primary screen, S. cerevisiae, multiplex flow cytometry, MLPCN library | actives 0.51% (n = 330,000) | GFP response vs DMSO, % at 10 µM | S. cerevisiae MEP2-GFP strain, 3 h; 100% = DMSO control level;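 active = GFP response versus DMSO above a set limit, roughly screen mean plus 3 SD, cut at about 180% in these data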;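 note: median GFP fluorescence of the barcode-gated MEP2-GFP cells per well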
CIT2-GFP yeast – modulators of CIT2-GFP expression in yeast, primary screen, S. cerevisiae, GFP fusion, multiplex flow cytometry, MLPCN library; S. cerevisiae CIT2-GFP strain, 3 h; 100 means same as DMSO wells; GFP response vs DMSO, % at 10 µM; actives 0.065% (n = 320,000); AID 2029, 2009;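 active = GFP response relative to DMSO above a set limit, near the screen mean plus 3 SD, cut at about 150% in these data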;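 note: ratio of well median GFP fluorescence to mean of DMSO wells on the plate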
AGP1 TOR yeast – modulators of AGP1-GFP expression in yeast TOR pathway, primary screen, cell-based, multiplex flow cytometry, S. cerevisiae, MLPCN library. 3 h; GFP as percent of DMSO wells. GFP response vs DMSO, % at 10 µM. actives 0.02% (n = 320,000). AID 2066, 2009;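 active = GFP response relative to DMSO above a set limit, near screen average plus 3 SD, cut at about 150% in these data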;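 note: median GFP channel fluorescence of the gated AGP1 strain per well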
LAP4 cherry2 – LAP4-GFP expression modulators in yeast, confirmation, cell-based, second cherry pick, flow cytometry | shares compounds with LAP4 TOR yeast | S. cerevisiae LAP4-GFP strain, 3 h | GFP response vs DMSO, % at 10 µM | actives 20% (n = 590);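 active = GFP signal as percent of the solvent control above about 150%, meaning raised reporter expression, limit read from the data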
MEP2-GFP pick2 – modulators of MEP2-GFP levels in yeast, confirmation, S. cerevisiae, flow cytometry GFP, second cherry picks; AID 2622, 2010; shares compounds with LAP4 TOR yeast; S. cerevisiae MEP2-GFP strain, 3 h; GFP response vs DMSO, % at 10 µM; actives 10% (n = 590);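 active = GFP signal above 150% of the solvent control wells, that is a rise of more than half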;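 note: median channel GFP fluorescence of all gated yeast cells per well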
RPL19A GFP CP2 – RPL19A-GFP modulators in TOR pathway yeast, confirmation, cell-based, S. cerevisiae, flow cytometry, second cherry pick; shares compounds with LAP4 TOR yeast; S. cerevisiae RPL19A-GFP strain, 3 h; stronger effect = lower value; 100% means same as DMSO wells; GFP response vs DMSO, % at 10 µM; actives 3% (n = 590); AID 2623, 2010;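 active = under 65% GFP response relative to DMSO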;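 note: median GFP channel fluorescence per well over the all cells gate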
CIT2-GFP pick2 – modulators of CIT2-GFP expression in yeast, confirmation, flow cytometry, second cherry pick, single plex; GFP response vs DMSO, % at 10 µM; shares compounds with LAP4 TOR yeast; S. cerevisiae CIT2-GFP strain, 3 h; DMSO control wells read 100%; actives 8% (n = 590);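 active = GFP response vs DMSO above about 150%, limit read from the data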;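 note: median green fluorescence per well over all gated yeast cells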
AGP1-GFP pick2 – AGP1-GFP expression modulators, hit retest, confirmation, cell-based, flow cytometry, S. cerevisiae, cherry pick set 2; AID 2643, 2010; 590 tested, under 10 active; shares compounds with LAP4 TOR yeast; S. cerevisiae AGP1-GFP strain, 3 h; percent response vs DMSO, % at 10 µM;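 active = over 150 percent of DMSO response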;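 note: median GFP channel fluorescence over all cells without mother daughter split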
Yeast autofluor – compound autofluorescence in yeast s288c, dose response, artefact control for yeast TOR pathway GFP screen, s288c strain; fluorescence change (kMESF span) at 33 µM; S. cerevisiae s288c, 520 nm autofluorescence, flow cytometry, 3 h; stronger effect = higher value; zero means same as solvent-only cells; AID 2757, 2010; 610 tested, under 10 active; shares compounds with LAP4 TOR yeast;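 active = fluorescence span over the dose series, or activity score, above about 33, limit read from the data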
s288c autofl DR – autofluorescence of compounds in yeast s288c, dose response, artefact control for yeast TOR pathway GFP screen, primary hits, KU SAR, s288c parental. AID 488829, 2010. 110 tested, under 10 active. S. cerevisiae s288c parental, compound autofluorescence, flow cytometry, 3 h. shares compounds with LAP4 TOR yeast. fluorescence change (span) at 33 µM;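 active = fluorescence change span, or the activity score built from it, above 25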
TORC1 bypass – wild-type yeast growth inhibition sparing TORC1 bypass cells, mechanism study for yeast TOR pathway GFP screen, BY4741 wild type, TORC1 bypass strain. 120 tested, under 10 active. growth rating (0-3) at 30 µM. shares compounds with LAP4 TOR yeast. S. cerevisiae BY4741 spot growth rating, 48-72 h; stronger effect = lower value;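 active = growth rating at most 1 for wild type yeast while the TORC1 bypass strain still grows fully, rated 3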
Large screens that a line does not name were inactive (follow-up assays come after a bar, where shown).

COc1ccc(C(=O)Nc2ccnn2C2CCN(C(=O)CCC(F)(F)F)CC2)cc1	none
CC(C)NC(=O)N(C)C[C@H]1Oc2ccc(NS(=O)(=O)c3ccccc3)cc2C(=O)N([C@H](C)CO)C[C@@H]1C	none
Cc1ccc(/C=C2/SC(=S)N(C3CCCCC3)C2=O)o1	LAP4 TOR yeast 158 | Yeast autofluor inactive
CC(C)(C)n1nc(-c2ccc(F)cc2)c2c(N)ncnc21	LAP4 TOR yeast 178, RPL19A-GFP yeast 48 | LAP4 cherry2 inactive | MEP2-GFP pick2 inactive | RPL19A GFP CP2 48 | CIT2-GFP pick2 inactive | AGP1-GFP pick2 inactive | Yeast autofluor inactive | s288c autofl DR inactive | TORC1 bypass inactive
Cc1ccc(C(=O)NNC(=S)NC(=O)c2ccco2)cc1	LAP4 TOR yeast 237 | Yeast autofluor inactive
CCOc1ccc(C(=O)OCC(=O)N2CCCC2)cc1	none
CCc1ccc(-c2ccc(SCc3ccccn3)nn2)cc1	none
O=C(Nc1ccc(O)cc1)C1CCCN1S(=O)(=O)c1ccc(F)cc1 (stereo not drawn)	MEP2 TOR yeast 196 | LAP4 cherry2 inactive | MEP2-GFP pick2 inactive | RPL19A GFP CP2 inactive | CIT2-GFP pick2 inactive | AGP1-GFP pick2 inactive | Yeast autofluor inactive
Cc1ccc(-c2nc(N)c3c(-c4ccc(C)cc4)nn(C(C)(C)C)c3n2)cc1	none | LAP4 cherry2 inactive | MEP2-GFP pick2 inactive | RPL19A GFP CP2 inactive | CIT2-GFP pick2 inactive | AGP1-GFP pick2 inactive | Yeast autofluor inactive
C=CCN1C(=O)/C(=C/c2ccsc2)SC1=S	none
O=C(NC(=S)NNC(=O)c1cnccn1)c1ccc(F)cc1	LAP4 TOR yeast 232 | Yeast autofluor inactive | s288c autofl DR inactive | TORC1 bypass inactive
CCCOc1ccc(C(=O)NNC(=S)NC(=O)CC)cc1	LAP4 TOR yeast 259 | Yeast autofluor inactive | s288c autofl DR inactive | TORC1 bypass inactive
CSc1nc(Cc2ccc(Cl)cc2)nc2ccccc12	LAP4 TOR yeast 161 | LAP4 cherry2 inactive | MEP2-GFP pick2 inactive | RPL19A GFP CP2 inactive | CIT2-GFP pick2 inactive | AGP1-GFP pick2 inactive
O=C(/C=C/c1ccc(Br)cc1)NC(=S)NNC(=O)c1ccco1	none | LAP4 cherry2 inactive | MEP2-GFP pick2 inactive | RPL19A GFP CP2 inactive | CIT2-GFP pick2 inactive | AGP1-GFP pick2 inactive | Yeast autofluor inactive
O=C(c1ccc2c(c1)OCCO2)N1CCCCC1	none
CCc1c(C#N)c(SCCC(=O)Nc2ccc(F)cc2)nc2c1C(=O)CC(C)(C)C2	none
COc1cccc(C(=S)N2CCCC2)c1OC	none
N#Cc1nccnc1S(=O)(=O)c1cccs1	LAP4 TOR yeast 251 | Yeast autofluor inactive
CCC(=O)N/N=C/c1ccc(-c2ccc([N+](=O)[O-])cc2)o1	none
CCN(CC(=O)NCc1cccs1)S(=O)(=O)c1ccc(F)cc1	none
CC(=O)c1ccc(NC(=O)C2CCCN2S(=O)(=O)c2ccc(F)cc2)cc1 (stereo not drawn)	none
CN(Cc1ccccc1)S(=O)(=O)c1ccc(Cl)c(C(=O)OCC(=O)NC2CCS(=O)(=O)C2)c1 (stereo not drawn)	none
CC(C)(C)n1nc(-c2ccc(Cl)cc2)c2c(N)ncnc21	LAP4 TOR yeast 182, RPL19A-GFP yeast 43 | Yeast autofluor inactive | s288c autofl DR inactive | TORC1 bypass inactive
COc1cccc(/C=N/Nc2ccc([N+](=O)[O-])cn2)c1O	LAP4 TOR yeast 156 | LAP4 cherry2 161 | MEP2-GFP pick2 inactive | RPL19A GFP CP2 inactive | CIT2-GFP pick2 inactive | AGP1-GFP pick2 inactive | Yeast autofluor inactive
CC(C)(C=O)C1=CC(=O)c2ccccc2C1=O	LAP4 TOR yeast 193 | LAP4 cherry2 inactive | MEP2-GFP pick2 inactive | RPL19A GFP CP2 inactive | CIT2-GFP pick2 inactive | AGP1-GFP pick2 inactive
Cc1ccccc1OCC(=O)Nc1ccccc1NC(=O)c1ccco1	none
Cc1ccccc1OCC(=O)NNC(=S)NC(=O)c1ccco1	LAP4 TOR yeast 159 | Yeast autofluor inactive
O=C(OCn1ncc(Br)c(Br)c1=O)c1ccc(F)cc1	LAP4 TOR yeast 236 (no result: CIT2-GFP yeast) | Yeast autofluor inactive | s288c autofl DR inactive | TORC1 bypass inactive
O=C(O)CCc1ccc(-c2cccs2)o1	none
C=CCN1C(=O)/C(=C/c2ccc(-c3ccc(F)cc3)o2)SC1=S	LAP4 TOR yeast 163 | LAP4 cherry2 169 | MEP2-GFP pick2 inactive | RPL19A GFP CP2 inactive | CIT2-GFP pick2 inactive | AGP1-GFP pick2 inactive | Yeast autofluor inactive
